Target: MACROD1
Test: pooled miR-30 sensor sort-seq; sequence = guide strand
Details: shRNA
Note: reference of the scale not given here.

Question: How did the sensor-assay potency score (higher = more potent) turn out when TTACAGCTCTGCAGGGTCCGGC was run?
Answer: Its sensor-assay potency score (higher = more potent) is -1.02.

Question: AAGGATTTCGCCTCCTTCCAGT was tested. Which sensor-assay potency score (higher = more potent) did it give?
Answer: The sensor-assay potency score (higher = more potent) was -0.552.

Question: How did the sensor-assay potency score (higher = more potent) turn out when TCATTGAGCTGCTTGTCCTTTT was run?
Answer: The sensor-assay potency score (higher = more potent) was -0.672.

Target: MAD2L2
Test: as above
Details: shRNA

Question: For TTGTACTTCTTGCGTTTCTGGA, which sensor-assay potency score (higher = more potent) is on record?
Answer: The sensor-assay potency score (higher = more potent) was -0.29.

Question: Which sensor-assay potency score (higher = more potent) does the source give for TATACTGATTCAGCTCCGGGTG here?
Answer: The sensor-assay potency score (higher = more potent) was -0.735.

Question: With TGAGACAACAGCGAGTCTGAGC as the sequence, how does the sensor-assay potency score (higher = more potent) read?
Answer: Its sensor-assay potency score (higher = more potent) is -0.635.

Question: TTTTTAGTGGTATCAGCCGGGG was tested. Which sensor-assay potency score (higher = more potent) did it give?
Answer: Its sensor-assay potency score (higher = more potent) is -0.778.

Question: TTCCACGTAAAGCTGCATCTTT was tested. Which sensor-assay potency score (higher = more potent) did it give?
Answer: Its sensor-assay potency score (higher = more potent) is -0.0388.

Question: TCCACATGAGACAACAGCGAGT was tested. Which sensor-assay potency score (higher = more potent) did it give?
Answer: Its sensor-assay potency score (higher = more potent) is -1.88.

Question: Which sensor-assay potency score (higher = more potent) does the source give for TTTTAGTGGTATCAGCCGGGGG here?
Answer: Its sensor-assay potency score (higher = more potent) is -1.07.

Question: How did the sensor-assay potency score (higher = more potent) turn out when TGTACTTCTTGCGTTTCTGGAA was run?
Answer: Its sensor-assay potency score (higher = more potent) is -0.3.

Question: For TTTAGTGGTATCAGCCGGGGGT, which sensor-assay potency score (higher = more potent) is on record?
Answer: Its sensor-assay potency score (higher = more potent) is -0.467.

Question: Which sensor-assay potency score (higher = more potent) does the source give for TGGATCTTCTCCATGTTGCGAG here?
Answer: The sensor-assay potency score (higher = more potent) was -0.717.

Question: TTTATCCAAAATCACCACCACC was tested. Which sensor-assay potency score (higher = more potent) did it give?
Answer: Its sensor-assay potency score (higher = more potent) is -1.44.

Question: TTTCTCCACATCATTCTTCTCC was tested. Which sensor-assay potency score (higher = more potent) did it give?
Answer: Its sensor-assay potency score (higher = more potent) is -0.203.

— the OligoGym collection
